Screening results: PubChem, The Scripps Research Institute Molecular Screening Center
PRMT1 inh: PRMT1 methyltransferase inhibitors, primary screen, biochemical, fluorescence polarization; Protein arginine N-methyltransferase 1 (Homo sapiens), Q99873; recombinant PRMT1, activity-based probe fluorescence polarization; inhibition, % at 2.79 µM; actives 1.3% (n = 370,000);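 active = inhibition above about 21% made by adding two undisclosed values, limit read from the data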
rCAG RNA binder: binders of r(CAG) RNA repeats, primary screen, biochemical, fluorescence; r(CAG) RNA repeat, TO-PRO-1 dye displacement fluorescence; inhibition, % at 3 µM; actives 1.3% (n = 370,000); AID 651821, 2012;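 active = inhibition above the plate cutoff, the mean of all test compounds on that plate plus 3 SD, cut at about 35% in these data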;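 also: 0% = DMSO alone and 100% = 100 µM mitoxantrone as full dye displacement; higher means more dye released from RNA so lower well fluorescence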
ABHD5-PLIN5 inh: ABHD5-PLIN5 interaction inhibitors, primary screen, cell lysate, split luciferase complementation, luminescence. Split G. princeps luciferase complementation, 4 h. inhibition, % at 4 µM. actives 0.78% (n = 360,000). AID 602281, 2012;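 active = inhibition above the mean inhibition across every tested compound plus 3 SD, cut at about 22% in these data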;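 also: 0% = DMSO only wells and the 100% control is not disclosed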
TLR4 MyD88 comp: inhibitors of TLR4-MyD88 association in cells, primary screen, cell-based, HeLa CL3-4, BLA complementation, FRET ratio. Toll-like receptor 4 (Homo sapiens) + Myeloid differentiation primary response protein …. HeLa CL3-4 TLR4/MyD88 BLA complementation. inhibition, % at 8.4 µM. actives 0.18% (n = 200,000). AID 861, 2007; in the data active = inhibition above about 25%;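 also: 0% = vehicle and 100% = reference inhibitor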
NOD2 RIPK2 PPI: NOD2-RIPK2 binding disruptors in cells, primary screen, fluorescence, CHO cells, BLA complementation. Receptor-interacting serine/threonine-protein kinase 2 (Homo sapiens), O43353. CCF4 ratio. inhibition, % at 4.98 µM. actives 0.38% (n = 360,000). AID 624267, 2012; in the data active = inhibition above about 21%;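 also: 0% = vehicle only and 100% = reference blocker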
Target sequence (O43353 whole entry, looked up): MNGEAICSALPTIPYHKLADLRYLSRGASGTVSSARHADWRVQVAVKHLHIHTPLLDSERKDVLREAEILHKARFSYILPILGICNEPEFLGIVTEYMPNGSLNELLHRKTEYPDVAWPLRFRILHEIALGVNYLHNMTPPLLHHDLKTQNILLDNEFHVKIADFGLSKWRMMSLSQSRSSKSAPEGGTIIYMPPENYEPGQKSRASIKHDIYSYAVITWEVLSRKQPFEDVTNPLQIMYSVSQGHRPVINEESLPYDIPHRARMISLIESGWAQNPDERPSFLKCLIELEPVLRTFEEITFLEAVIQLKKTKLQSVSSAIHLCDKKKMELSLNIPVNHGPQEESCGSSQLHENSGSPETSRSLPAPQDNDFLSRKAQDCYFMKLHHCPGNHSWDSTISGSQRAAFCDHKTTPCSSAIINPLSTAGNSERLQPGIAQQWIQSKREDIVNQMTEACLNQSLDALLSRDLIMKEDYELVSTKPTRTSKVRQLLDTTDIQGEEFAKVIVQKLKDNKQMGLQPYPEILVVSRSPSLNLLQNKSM
TLR9-MyD88 block: inhibitors of TLR9-MyD88 association in cells, primary screen, cell-based, CHO, BLA complementation, fluorescence; actives 0.21% (n = 340,000); Toll-like receptor 9 (Homo sapiens) + Myeloid differentiation primary response protein …; AID 504734, 2011; inhibition, % at 4.98 µM; CCF4 FRET ratio;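 active = inhibition above the mean over all tested compounds plus 3 SD, cut at about 21% in these data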;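 also: 0% = DMSO only wells and 100% = clavulanate BLA inhibitor control wells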
PRMT1 confirm: PRMT1 methyltransferase inhibitors, confirmation, biochemical, fluorescence polarization, triplicate; shares compounds with PRMT1 inh; recombinant His-PRMT1, activity-based probe fluorescence polarization; inhibition, % at 2.79 µM; actives 42% (n = 3,300);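 active = mean inhibition across replicates above the hit cutoff derived for the earlier primary screen, cut at about 22% in these data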
* marks the source's active call; other numbers are inactive results; nt = no result given. A selection: hits, their analogues and other compounds. The true share with any hit is near 3.3%.

SMILES | PRMT1 inh | rCAG RNA binder | ABHD5-PLIN5 inh | TLR4 MyD88 comp | NOD2 RIPK2 PPI | TLR9-MyD88 block | PRMT1 confirm
COC(=O)[C@H]1C[C@@]2(Oc3ccc(Br)cc3)c3ccccc3N(C(=O)OC(C)(C)C)[C@H]2N1C(=O)OC(C)(C)C | 2.9 | 1.2 | nt | nt | nt | nt | nt
COC(=O)c1ccc(-n2c(C)ccc2-c2ccccc2)cc1 | 25.8* | -1.4 | 4.8 | 1.2 | -1.6 | -8.3 | 7.5
COc1ccccc1NC(=O)CSC1=NCCN1 | 30.9* | 1.3 | -4.7 | -2.0 | -1.6 | -5.0 | 20.9
CN(C)CCCC(=O)c1ccc2c(c1)OCO2 | -1.3 | 0.3 | 0.1 | 1.9 | -23.2 | 3.0 | nt
O=C(O)/C=C/C(=O)Nc1ccccc1-c1ccccc1NC(=O)/C=C/C(=O)O | 52.6* | 3.9 | 13.6 | 11.8 | -33.7 | -7.2 | 25.9*
O=C(O)/C=C/C(=O)N1N=C(c2ccco2)CC1c1ccco1 (stereo not given) | 43.1* | 8.2 | 10.5 | nt | -6.7 | -10.6 | 7.5
CCOc1ccc(NC(=O)CSc2nnc(-c3ccco3)n2C)cc1 | 0.2 | -1.8 | -0.5 | 12.5 | -0.8 | 0.4 | nt
COc1ccc(OC)c(S(=O)(=O)N(CCc2ccc(OC)c(OC)c2)Cc2cccs2)c1 | 0.1 | 3.8 | nt | nt | nt | nt | nt
Cc1ccc(-c2cc(-c3ccccc3)c(C#N)c(N)n2)o1 | 30.3* | 20.8 | 5.5 | -8.6 | -2.6 | 0.8 | 66.2*
CCOC(=O)c1sc(NNC(=O)c2ccc(F)cc2)nc1C | 41.9* | 6.6 | 10.7 | nt | -4.0 | 11.0 | 1.8
COc1ccc(Cl)cc1NC(=O)CN1CCN(S(=O)(=O)N2CCCCC2)CC1 | -1.6 | 2.1 | -2.4 | nt | -8.1 | 5.6 | nt
CCCOc1ccc(N2C(=O)CC(N3CCC(C(=O)OCC)CC3)C2=O)cc1 (stereo not given) | 56.0* | -7.0 | 16.2 | -7.2 | -14.9 | -3.2 | 6.2
CCC1(c2ccccc2)NC(=O)N(CC(=O)Nc2ccc(OC)nc2)C1=O (stereo not given) | 57.7* | -117.4 | -3.4 | nt | 10.2 | -1.6 | 55.0*
CCCCc1nc2cc(C(=O)N(C)C3CCOCC3)ccc2o1 | -1.4 | -6.3 | -1.4 | nt | -1.9 | 5.7 | nt
O=C(CNC(=O)c1ccccc1F)N/N=C\C=C\c1ccccc1 | -1.2 | -3.0 | -0.5 | nt | -1.6 | -0.7 | nt
O=C(Nc1sc2c(c1C(=O)O)CCCC2)c1ccc(F)cc1 | -0.2 | 24.8 | 3.8 | nt | 1.5 | -9.7 | nt
Cc1ccc(SC2CC(=O)N(c3ccc4c(c3)OCCO4)C2=O)cc1 (stereo not given) | 35.9* | -4.8 | -2.3 | 11.4 | 6.1 | -4.9 | 25.6*
COc1cc2cc3c(N)c(C(=O)NCc4ccco4)sc3nc2cc1OC | nt | nt | 8.6 | -3.5 | 0.1 | 4.3 | nt
CC(=O)Nc1ccc(SC[C@H](Cc2ccccc2)N2CCN(CCc3ccccc3)CCC2=O)cc1 | 29.2* | -1.8 | -2.8 | nt | 0.2 | 1.2 | 41.9*
CC(C)(C)N1C(=O)c2ccccc2NC(=O)C1C(=O)NCCc1ccccc1 (stereo not given) | 8.3 | -0.7 | 2.7 | nt | -0.9 | nt | nt
O=[N+]([O-])c1cccc(COc2ccccc2CN2CCCC2)c1 | -1.1 | 4.5 | 10.9 | nt | 1.9 | -19.5 | nt
Cc1ccc(C2C(C(=O)c3cccs3)=C(O)C(=O)N2c2nnc(C)s2)cc1 (stereo not given) | 69.5* | -44.1 | 9.7 | 6.3 | -6.8 | 2.2 | 36.0*
Cc1ccc2[nH]c(=O)c(C(c3nnnn3C3CCCC3)N3CCCc4ccccc43)cc2c1 (stereo not given) | 34.8* | 4.6 | -14.0 | 12.7 | 3.7 | 2.8 | -3.4
COc1ccc(-c2ccc3c(n2)CCCN3Cc2ccccc2C(F)(F)F)cc1 | -2.1 | 6.8 | nt | nt | nt | nt | nt
CCSc1nc(=S)cc(C)[nH]1 | 69.2* | -0.4 | -13.3 | nt | -9.0 | -5.1 | 41.2*
SMILES | PRMT1 inh | rCAG RNA binder | ABHD5-PLIN5 inh | TLR4 MyD88 comp | NOD2 RIPK2 PPI | TLR9-MyD88 block | PRMT1 confirm
Cc1n[nH]c(=S)n(NC(=O)/C=C/C(=O)Nn2c(=S)[nH]nc(C)c2=O)c1=O | 29.4* | 16.6 | 3.7 | -0.1 | -4.0 | 0.0 | 29.5*
COc1ccc(Sc2cccc3c2S(=O)(=O)N(C2CC2)C[C@@H](COCc2ccccc2)O3)cc1OC | -1.2 | 9.4 | nt | nt | nt | nt | nt
COC(=O)[C@H]1[C@@H](O)[C@@]2(O)c3c(OC)cc(OC)cc3O[C@@]2(c2ccc(OC)cc2)[C@@H]1c1ccc(F)cc1 | -3.1 | 0.5 | nt | nt | nt | nt | nt
Cn1c(N)c(C(=O)NCc2ccccc2)sc1=S | 25.6* | -0.5 | -19.8 | 11.6 | -4.3 | -3.9 | 13.8
COc1cc(-c2nc(=S)[nH][nH]2)cc(OC)c1OC | 34.5* | 2.8 | 4.0 | 0.5 | -6.6 | -12.6 | 12.7
O=c1c2c3c(sc2nc(NCCO)n1CCc1ccccc1)CCCCC3 | 3.0 | 5.3 | -15.8 | -2.7 | -6.7 | -0.4 | nt
Nc1c(C(=O)C2CC2)sc2nc(-c3cccs3)cc(C(F)(F)F)c12 | 31.6* | 10.2 | -5.4 | 17.6 | 9.2 | 5.3 | -1.1
COc1ccc(S(=O)(=O)N2CCCCCC2)cc1C(=O)Nc1ccc(C(=O)N(C)C)cc1 | -1.5 | -1.9 | -4.4 | nt | 8.1 | 9.4 | nt
Cc1cnc(CN(C)C(=O)C2CCC(=O)N(CCc3ccc(Cl)cc3)C2)[nH]1 (stereo not given) | 3.4 | 2.1 | -3.1 | nt | -6.8 | -0.2 | nt
COc1cc(/C=N\NC(=O)C2COc3ccccc3O2)cc(OC)c1O (stereo not given) | 0.6 | -2.4 | -2.8 | nt | -5.0 | -7.6 | nt
CCOC(=O)c1c(NC(=O)C2C3CCC(O3)C2C(=O)O)sc2c1CCC(CC)C2 (stereo not given) | 0.4 | 24.6 | -7.2 | -3.8 | -13.4 | -6.3 | nt
O=C(Nc1cccc(Br)c1)c1cccc(OC(=S)N2CCOCC2)c1 | 0.3 | 1.1 | -3.6 | nt | -0.8 | -7.3 | nt
CC(C)CC(=O)/C(=C/c1ccc(N(C)C)cc1)n1cncn1 | -4.2 | -8.2 | 0.9 | nt | 5.6 | 8.9 | nt
O=C(O)/C=C/C(=O)Nc1ccccc1SC(F)(F)F | 60.6* | -0.1 | -0.5 | 5.4 | -3.7 | 3.8 | 35.8*
